# Compounds with a hit are over-represented: about 19% of the library has one in this group of screens.
# IL-1B inflam inh = qHTS for Inhibitors of Inflammasome Signaling: IL-1-beta AlphaLISA Primary Screen. THP-1 LPS/ATP IL-1B secretion, AlphaLISA, 16 h; hits give low values. activity change, % at 57.5 µM. 4.7% of 360,000 active. AID 743279, 2014; in the data active = activity change below about -50%; inconclusive = mostly about -30% to -49%
#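 THP-1 cells pretreated 1 hr with compounds (up to 57.5 uM final), then stimulated with LPS (250 ng/mL final) plus ATP (1.25 mM final); secreted IL-1B measured by AlphaLISA after 16 hr, decreased signal indicating inhibition.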
# TDP1 inh = qHTS Assay for Inhibitors of Tyrosyl-DNA Phosphodiesterase (TDP1). AID 485290, 2010. Potency, µM (doses to about 130 µM), without a hit: at the highest dose activity change, negative = inhibition, hits mostly inhibitors. Tyrosyl-DNA phosphodiesterase 1 (Homo sapiens), Q9NUW8. 0.28% of 350,000 active. recombinant TDP1, AlphaScreen DNA substrate cleavage; note: potency is the fitted concentration of half-maximal effect; nearly all actives have a fitted effect of over 40% in size
# Target sequence (Q9NUW8 whole entry, looked up): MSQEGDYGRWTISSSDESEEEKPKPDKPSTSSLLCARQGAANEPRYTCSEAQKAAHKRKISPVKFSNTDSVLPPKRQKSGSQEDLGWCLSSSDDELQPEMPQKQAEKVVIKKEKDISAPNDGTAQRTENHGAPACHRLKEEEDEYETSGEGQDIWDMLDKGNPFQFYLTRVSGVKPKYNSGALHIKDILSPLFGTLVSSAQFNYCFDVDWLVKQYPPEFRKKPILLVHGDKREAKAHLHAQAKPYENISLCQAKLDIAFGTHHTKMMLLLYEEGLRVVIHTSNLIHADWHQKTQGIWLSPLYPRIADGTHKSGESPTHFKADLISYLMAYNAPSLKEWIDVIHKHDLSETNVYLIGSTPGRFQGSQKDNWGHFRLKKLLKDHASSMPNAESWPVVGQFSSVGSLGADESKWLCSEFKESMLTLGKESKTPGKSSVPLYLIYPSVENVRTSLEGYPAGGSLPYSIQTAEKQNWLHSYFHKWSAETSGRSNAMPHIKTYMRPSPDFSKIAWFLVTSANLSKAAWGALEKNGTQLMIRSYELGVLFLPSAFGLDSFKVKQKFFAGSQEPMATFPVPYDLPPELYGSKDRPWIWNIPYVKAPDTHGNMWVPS
#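 AlphaScreen read-out: signal falls as enzyme removes the 3' tyrosine-FITC from a 5'-biotinylated DNA oligo (15 nM, 5 min, RT). Enzyme was E. coli-made recombinant Tdp1 at 1 nM, exposed to compound for 15 min beforehand; beads 10 ug/ml, 10 min.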
# TDP1 cell CPT = qHTS for Inhibitors of human tyrosyl-DNA phosphodiesterase 1 (TDP1): qHTS in cells in presence of CPT; chicken DT40 Tdp1-/-;hTDP1 cells + 20 nM CPT, ATP luminescence, 48 h; Potency, µM (top dose mostly 46.2 µM), for the others: top-dose activity change, negative = growth inhibition, hits mostly inhibitors; 12% of 420,000 active; note: potency is the fitted concentration of half-maximal effect; nearly all actives have a fitted effect of over 55% in size
#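 Cell growth measured by CellTiter-Glo luminescence after a minimum 48 h, 37 C compound exposure with 20 nM CPT in Tdp1-knockout DT40 cells stably expressing hTDP1, seeded 400/well; qHTS titration format.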
# ELG1 repair inh = qHTS screen for small molecules that inhibit ELG1-dependent DNA repair in human embryonic kidney (HEK293T) cells expressing luciferase-tagged ELG1. Potency, µM (doses to about 46.1 µM), inactives show at the highest dose activity change, negative = inhibition, most hits filed as inhibitors. HEK293T ELG1-luciferase reporter, luminescence, 16 h; DNA damage induced by 5-fluorouridine. AID 504467, 2011. 2.3% of 330,000 active; note: potency is the fitted concentration of half-maximal effect; nearly all actives have a fitted effect of over 55% in size
#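 Quantitative HTS, concentration-response format. 2,000 cells/well co-treated with 5-fluorouridine and compound, 16 hr in 5% CO2 at 37 °C; ONE-Glo luminescence read after 30 min.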
# Giardia killer = Small Molecules that selectively kill Giardia lamblia: qHTS | activity change, % at 7.66 µM, hits read low | Giardia lamblia trophozoite viability | 0.15% of 340,000 active; in the data active = activity change below about -80%; inconclusive = between about -30% and that limit;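 note: parasites exposed to compound for two days anaerobically before the ATP read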
#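 Anaerobic 48 hrs incubation at 37 deg C of 100 trophozoites/well with test compounds; ATPLite 1-Step luminescence, 15-30 min RT, reports cellular ATP as viability.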
# TDP1 cell noCPT = qHTS for Inhibitors of human tyrosyl-DNA phosphodiesterase 1 (TDP1): qHTS in cells in absence of CPT. Potency, µM (series often up to 46.2 µM), without a hit: at the top dose activity change, negative = growth inhibition, actives largely listed as inhibitors. DT40 Tdp1-/- hTDP1 cells, no CPT, ATP luminescence, 48 h. 15% of 420,000 active; note: potency is the fitted concentration of half-maximal effect; nearly all actives have a fitted effect of over 55% in size
#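 No-CPT arm: Tdp1-/-;hTDP1 DT40 cells (400/well) plus compounds, incubated ≥48 hr at 37 °C. Readout CellTiter-Glo luminescence.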
# Numbers without * were called inactive; u = inconclusive; x = not tested or not shown; [ ] = remark or other dose. Unless noted, calls come from the whole dose curve; as a rule, active = well fitted curve in the direction sought with a large enough effect; inconclusive = small, poorly fitted or top-dose-only effect, or another doubt; inactive = no such curve, though single readings can be large; an effect the other way counts as inactive or inconclusive. % is set by controls: 0 for no effect and ±100 for the full control effect.
SMILES,IL-1B inflam inh,TDP1 inh,TDP1 cell CPT,ELG1 repair inh,Giardia killer,TDP1 cell noCPT
CN1CCN(C(=O)c2ccc3c(c2)N(Cc2cccc(Cl)c2)C(=O)c2ccccc2S3=O)CC1 (stereo unspecified),-3,x,-4%,x,-14,-13%
CCOC(=O)c1cnc2c(C)cc(C)cc2c1NCCc1ccc(OC)c(OC)c1,x,x,21µM*,x,x,23µM*
O=C(Nc1cccc(-c2nnc(-c3ccccc3)o2)c1)C1CC1,u,-5%,u,u,-11,u
c1ccc(CCCCN2C(Nc3ccccc3)=NC[C@@H]2Cc2ccccc2)cc1,-55*,-4%,u,-14%,-15,23µM*
O=C1Nc2ccccc2/C1=C/c1ccccc1F,-30,x,u,23%,10,23µM*
Cc1ccc(CCNC(=O)c2ccc(CS(=O)(=O)c3ccc(Cl)cc3)o2)cc1,x,0%,-8%,x,x,-14%
CC1=CC(C)(C)NC(=S)N1CCO,-5,x,-10%,x,-6,-32%
CC(=O)Nc1ccc(NC(=O)CN2C(=O)NC3(CCCCCCC3)C2=O)cc1,22,0%,-16%,u,22,u
CCN(C[C@H]1N[C@@](Cc2ccccc2)(C(=O)OC)[C@H]2C(=O)N(Cc3ccccc3)C(=O)[C@@H]12)C(=O)c1ccc(F)cc1,-17,1%,16µM*,u,-22,u
CCc1cc(-c2nnn(-c3cc(C(C)C)ccc3C)c2CC)ccc1-c1cn(CCc2c[nH]c3ccccc23)nn1,-6,x,23µM*,x,x,u
CCCCCCn1c(N2CCCC2)nc2c1c(=O)n(C)c(=O)n2C,-3,8%,u,u,13,18µM*
CN(C)/C=N/c1ncc(C(=O)c2ccc(-c3ccccc3)cc2)s1,-52*,-1%,-11%,u,6,u
CC(=O)N1CCC2(CC1)CN(C(=O)Nc1cccc(C#N)c1)C2,x,x,-1%,x,x,5%
Clc1cc(Br)ccc1OCCOCCN1CCCC1,-91*,3%,u,-1%,-1,u
O=C(CCCn1c2ccccc2c(=O)c2ccccc21)Nc1cccc(Cl)c1,x,0%[12.3 µM],u,x,x,16µM*
COc1cc(OC)c(-c2nn3c(C4CCCCC4)nnc3s2)cc1OC,-8,6%,u,21µM*,7,u
CC1C(=O)N(Cc2cn(CCC3OCCO3)nn2)CCS(=O)(=O)N1Cc1ccc(-c2cccc(CO)c2)cc1 (stereo unspecified),1,x,6%,x,x,-5%
Oc1ccc(Nc2nc(-c3ccc(Cl)cc3)cs2)cc1,x,21%,x,x,x,x
O=C(COC(=O)CCCSc1nc2ccccc2[nH]1)Nc1ccc(Cl)cc1,1,3%,-6%,6%,2,u
O=c1c2c3nc4ccccc4nc3n(/N=C/c3ccco3)c2ncn1CCC1=CCCCC1,-29,0%,16µM*,u,10,21µM*
Nc1ccccc1SSc1ccccc1N,-97*,-9%,5.2µM*,u,-24,3.7µM*
CC1c2cc3c(cc2CCN1CC(=O)Nc1ccc(S(=O)(=O)N2CCCC2)cc1)OCCCO3 (stereo unspecified),-28,4%,u,u,-27,-25%
Cc1noc(NS(=O)(=O)c2ccc(NC(=O)CSc3nnc4c(n3)[nH]c3ccccc34)cc2)c1C,12,-1%,-7%,-5%,-14,-21%
CCN(CC)S(=O)(=O)c1cccc(C(=O)N/N=C(\C)c2ccc(O)cc2O)c1,93,3%,4.6µM*,u,-3,6.5µM*
CCCCCCCCCCCCCCCC[n+]1ccc(C)c2ccccc21,x,x,0.71µM*,x,x,0.79µM*
SMILES,IL-1B inflam inh,TDP1 inh,TDP1 cell CPT,ELG1 repair inh,Giardia killer,TDP1 cell noCPT
FC(F)(F)c1cnc(-c2cnc(-c3ccccn3)nc2)c(Cl)c1,-5,4%,u,u,-18,u
Cc1ccc(N2CCN(C(=O)c3c(C)oc4ncn(C)c(=O)c34)CC2)c(C)c1,x,3%,2%,x,x,-4%
Cc1ccc(C(C)C)c(OCC(=O)Nn2c(C)nc3ccccc3c2=O)c1,23,6%,-21%,u,26,6.5µM*
O=C(CCc1ccc(Oc2cc([N+](=O)[O-])cc([N+](=O)[O-])c2)cc1)N1CCCCC1,-20,-8%,u,13µM*,-22,u
COc1ccc(NC(=O)c2cc(-c3cc(F)ccc3OCC3CCCO3)n[nH]2)c(C)c1 (stereo unspecified),-66*,x,u,x,x,u
COc1ccc(-n2c(=O)c3c(C)c(C)sc3n(CC(=O)NCc3ccc(C)cc3)c2=O)c(OC)c1,x,3%,-5%,x,x,-14%
O=C(COC(=O)c1ccc(S(=O)(=O)N2CCCC2)cc1)NCc1cccs1,-10,5%,21%,5%,-27,-25%
Cc1ccc(NC(=O)Cn2c(=O)oc3cc(S(=O)(=O)N4CCCCC4)ccc32)c(Cl)c1,x,2%,u,x,x,12µM*
CCOC(=O)C1CCN(C(c2ccccn2)c2c(C)[nH]c3ccccc23)CC1 (stereo unspecified),-110*,5%,16µM*,-2%,-8,16µM*
CCOc1ccc(NC(=O)C2CCCN(S(=O)(=O)c3ccc4c(c3)CC(C)N4C(C)=O)C2)cc1 (stereo unspecified),-1,1%,u,u,-1,-19%
CCOc1ccc(-n2c(N)c(C(=O)NCc3ccco3)c3nc4ccccc4nc32)cc1,-96*,-1%,21µM*,-20%,0,18µM*
Nc1nc(SCC(=O)Nc2ccc(OCc3ccccc3)cc2)n[nH]1,0,71µM*,-24%,u,1,u
COc1ccc(CNC(=O)COCc2cc(-c3cccs3)on2)cc1,x,6%,-17%,x,x,u
